# Rows were chosen to be rich in hits. Some 7.5% of all compounds tested hit in one or more screens of this group.
# ELG1 genotoxic = inducers of genotoxicity in HEK293T ELG1-luciferase cells; hit rate 1.3% among 330,000; Potency, µM (top dose mostly 46 µM), for inactives: at the top dose activity change, positive = activation, hits mostly activators; HEK293T ELG1-luciferase reporter, luminescence, 16 h; note: % of control where 0% means no effect; nearly all actives have a fitted effect of over 60% in size
#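 DMSO vehicle served as control against compound-treated ELG1-luciferase HEK293T cells; exposure lasted 16 hr at 37 °C and 5% CO2, followed by ONE-Glo luminescence detection after 30 min.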
# KinaseGlo FLuc = blocks Kinase-Glo luciferase, a counter-screen artifact. Q27757. Kinase-Glo luciferase, ATP luminescence, 8 min. Potency, µM (series often up to 38.3 µM), inactives show at the top dose activity change, negative = inhibition, hits mostly inhibitors. hit rate 0.28% among 200,000. AID 1379; note: % is set by controls: 0 for no effect and ±100 for the full control effect; nearly all actives have a fitted effect of over 60% in size
#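 Kinase-Glo luciferase light output from ATP and luciferin was measured with 10 uM ATP, within the enzyme's linear range. Buffer: 50 mM imidazole pH 7.2, 50 mM KCl, 7 mM MgCl2, 0.01% Tween 20, 0.05% BSA; luminescence read after 8 min at ambient temperature.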
# Rab9 prom act = activates the Rab9 promoter; Huh7 Rab9 promoter-luciferase reporter, luminescence, 24 h; Potency, µM (top dose mostly 9.22 µM), inactives show at the top dose activation, negative = inhibition, actives largely listed as activators; hit rate 2.8% among 320,000; note: % of control where 0% means no effect; nearly all actives have a fitted effect of over 60% in size
#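 Huh7 cells stably carrying Rab9 promoter–luciferase reporter, plated 1500 cells/well, compound added after 2 h and incubated 24 h at 37 °C; luciferase luminescence then read after 10 min with detection reagent.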
# SMN2 splice up = SMN2 splice variant enhancement. hit rate 2.8% among 210,000. Potency, µM (highest dose often 46.1 µM), inactives show at the highest dose activity change, positive = activation, most hits filed as activators. HEK293 SMN2-luciferase splicing reporter, luminescence, 30-36 h; note: % of control where 0% means no effect; nearly all actives have a fitted effect of over 55% in size
#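 HEK293 cells carry an SMN2 minigene-luciferase reporter in which exon 7 inclusion puts luciferase in frame. Cells were seeded at 2000 cells/well, attached for 10-12 hours, then exposed to compounds for 30-36 hours at 37C before ONE-Glo luminescence.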
# NPC1 promoter act = activators of NPC1 promoter | Potency, µM (titrated, usually from 9.22 µM), for the others: at the top dose activation, hits mostly activators | Huh7 NPC1 promoter luciferase reporter, 24 h | hit rate 2.4% among 320,000; note: % of control where 0% means no effect; nearly all actives have a fitted effect of over 60% in size
#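 Luminescence from an NPC1 promoter-driven luciferase reporter in stably transfected Huh7 cells was measured after 24 h compound treatment at 37 °C, followed by 10 min ambient incubation with luciferase detection reagent.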
# FLuc counter = firefly luciferase modulation, counter-screen for miR-21 project | P08659 | purified FLuc, Km substrates, luminescence inhibition | Potency, µM (highest dose often 57.5 µM), for inactives: at the highest dose activity change, negative = inhibition, hits mostly inhibitors | hit rate 6.9% among 360,000 | AID 588342;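 note: plate controls were vehicle for no effect and reference inhibitor for full effect; nearly all actives have a fitted effect of over 55% in size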
# Target sequence (P08659 whole entry, looked up): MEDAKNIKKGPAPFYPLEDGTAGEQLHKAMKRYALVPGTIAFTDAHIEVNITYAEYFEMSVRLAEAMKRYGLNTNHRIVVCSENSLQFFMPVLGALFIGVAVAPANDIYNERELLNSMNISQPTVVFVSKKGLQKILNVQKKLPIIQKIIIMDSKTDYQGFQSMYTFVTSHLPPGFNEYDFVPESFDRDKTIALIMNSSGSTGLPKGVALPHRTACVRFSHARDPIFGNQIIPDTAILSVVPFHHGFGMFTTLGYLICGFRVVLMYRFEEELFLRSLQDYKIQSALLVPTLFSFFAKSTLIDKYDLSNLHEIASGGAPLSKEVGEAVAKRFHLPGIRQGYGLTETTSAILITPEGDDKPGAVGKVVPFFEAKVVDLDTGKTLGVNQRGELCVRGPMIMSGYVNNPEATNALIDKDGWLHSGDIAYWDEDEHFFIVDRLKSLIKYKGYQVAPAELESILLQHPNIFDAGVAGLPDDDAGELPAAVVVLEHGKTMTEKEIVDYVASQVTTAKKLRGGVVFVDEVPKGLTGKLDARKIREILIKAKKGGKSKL
#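 Biochemical qHTS of compounds, final roughly 60 µM downward over six points, against 10 nM purified firefly luciferase using Km concentrations of substrates (10 uM D-luciferin, 10 uM ATP) in Tris acetate pH 7.5 buffer; luminescence output.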
# An asterisk follows results filed as active; ? = inconclusive; . = not tested or not shown; [ ] = another dose, or the depositor's remark. Calls come from the whole dose curve; as a rule, active = well fitted curve in the direction sought with a large enough effect; inconclusive = small, poorly fitted or top-dose-only effect, or another doubt; inactive = no such curve, though single readings can be large; an effect the other way counts as inactive or inconclusive. Potency is the fitted concentration of half-maximal effect.
SMILES,ELG1 genotoxic,KinaseGlo FLuc,Rab9 prom act,SMN2 splice up,NPC1 promoter act,FLuc counter
COCCCNc1nc(CC(C)C)nc2c1nnn2Cc1ccccc1,-4%,.,2%,.,8%,-1%
COc1ccc(O)c(/C=N/NC(=O)c2ccc(N3CCCC3=O)cc2)c1,-3%,.,-16%,.,-34%,-12%
CN(C(=O)COC(=O)c1cc(=O)[nH]c2ccccc12)c1ccccc1,-2%,.,.,.,.,.
Cc1csc(NC(=O)c2sccc2C)n1,?,.,0.89µM*,.,1.8µM*,11µM*
Cc1ccccc1OC(=O)c1cc(-c2ccc3c(c2)OCCO3)on1,.,.,.,.,.,0.6µM*
CN(C)c1ccc(/C=C/c2cccc[n+]2[O-])cc1,?,.,2.5µM*,.,?,19µM*
CSCC(=O)Nc1nc(-c2ccc3c(c2)OCCO3)cs1,14%,-2%,2.8µM*,11µM*,3.2µM*,11µM*
Cc1ccc2cc(CN(CCN(C)C)C(=O)Nc3ccc(Cl)cc3)c(=O)[nH]c2c1,-1%,1%,2%,.,0%,11µM*
CCOc1nc(-c2ccccc2)ccc1-c1noc(-c2cccs2)n1,-1%,3%,6%,1%,9%,?
Cc1c(CCC(=O)O)c(=O)oc2cc3oc4c(c3cc12)CCCC4,10%,.,5%,.,2%,6µM*
CC(C)(C)OC(=O)N/N=C\c1ccc[nH]1,7%,-1%,?,27%,-5%,19µM*
CCOC(=O)c1sc(N)c(C(=O)OCC)c1C,?,.,?,.,?,21µM*
COc1cc2c(cc1OC)C(c1cc(Br)c(OC)c(OC)c1)CC(=O)N2 (stereo unspecified),18%,.,3%,.,-3%,-1%
Cc1ccc(C)n1-n1cnc2sc(-c3ccccc3)cc2c1=O,-4%,5%,-5%,-45%,-2%,?
COc1ccc(/C=C2\SC(=O)N(CCNC(=O)C3CSC4(C)CCC(=O)N34)C2=O)cc1 (stereo unspecified),1%,.,17%,.,15%,17µM*
COc1ccccc1N1CCN(C(=O)C(CCSC)NS(=O)(=O)c2ccc3c(c2)oc(=O)n3C)CC1 (stereo unspecified),.,.,.,.,.,-4%
CC(=O)c1ccccc1OCC(=O)Nc1cccc(S(=O)(=O)N2CCCC2)c1,-2%,.,-1%,.,7%,17µM*
O=C1CC(c2cccc(O)c2)Oc2ccccc21 (stereo unspecified),4%,.,14%,.,19%,?
COc1ccc(Cl)cc1NC(=O)C(C)n1nnc2sc3c(c2c1=O)CCCC3 (stereo unspecified),.,.,.,1%,.,0%
COc1ccc(S(=O)(=O)N2CCOCC2)cc1C(=O)NC1CCCCCC1,-2%,.,-2%,.,-3%,7%
COc1ccc(C)cc1NC(c1nnc(-c2ccccc2)o1)c1ccc(F)cc1Cl (stereo unspecified),.,.,.,-5%,.,0%
CC1=CN2C(=N)/C(=C/c3ccc(C)o3)C(=O)N=C2S1,?,-8%,0.79µM*,2.8µM*,1.6µM*,1.2µM*
O=C(/C=C/c1ccc(O)cc1)c1ccc(NC2=C(N3CCCCC3)C(=O)c3ccccc3C2=O)cc1,-6%,-12%,-29%,-99%,-35%,7.6µM*
COc1cccc(C(=O)COc2ccc(NC(=O)c3cccs3)cc2)c1,-19%,.,-1%,.,4%,8.5µM*
Cc1cccc(NC(=O)CCCc2ccccc2)c1,?,.,?,.,?,17µM*
SMILES,ELG1 genotoxic,KinaseGlo FLuc,Rab9 prom act,SMN2 splice up,NPC1 promoter act,FLuc counter
COC(C(=O)N/N=C/c1ccc(OCC(=O)N2CCOCC2)cc1)c1ccccc1 (stereo unspecified),0%,.,1%,.,-2%,?
Cc1ccc(O)c(N=CC2=C(O)c3ccccc3C2=O)c1,?,-10%,?,25%,?,6.7µM*
Cc1csc(NC(=O)c2cnc3ccccc3n2)n1,?,.,?,.,?,2.4µM*
O=S(=O)(c1cccc(C(F)(F)F)c1)n1c(/C=C/c2ccccc2)nc2ccccc21,.,.,.,.,.,12µM*
CCc1ccc2oc(-c3cc(N)ccc3O)nc2c1,22%,-28%,4.5µM*,25µM*,3.2µM*,0.34µM*
O=C(NC(=S)Nc1cccc([N+](=O)[O-])c1)c1ccco1,6%,-2%,28%,28%,16%,2%
CCCCOc1cccc(/C=N/NC(=O)c2csc(C)c2C)c1,-4%,1%,13%,-14%,20%,7.6µM*
COc1cc(OC)c(NC(=O)CSc2nc3ccncc3[nH]2)cc1Cl,.,.,-4%,-40%,-3%,-16%
O=C(OCc1ccco1)c1ccc2c(c1)N(Cc1ccc([N+](=O)[O-])cc1)C(=O)c1ccccc1S2,.,.,.,.,.,-2%
O=C(Oc1ccc(NC(=O)c2cc3c(cc2Br)OCO3)cc1)c1ccccc1,5%,.,-2%,.,-3%,8%
CC(=O)Nc1cccc(NC(=O)CSc2n[nH]c(-c3ccccc3)n2)c1,4%,.,-4%,.,0%,?
C=CCC(O)(CC=C)CNC(=O)c1ccc(OC)c(OC2CCN(C(C)=O)CC2)c1,-5%,.,4%,.,0%,0%
CCc1ccc2oc(-c3cc(N)ccc3Cl)nc2c1,2.1µM*,-15%,2.5µM*,?,4µM*,0.24µM*
Cc1cccc(C(=O)Nc2ccc(C(=O)OCc3cc(=O)n4nc(CC(C)C)sc4n3)cc2)c1,.,.,.,.,.,0%
COc1ccccc1/C=C1\Oc2cc(OC(=O)N3CCOCC3)ccc2C1=O,4%,.,14%,.,19%,11µM*
NC(=O)c1ccc(NC(=O)COC(=O)CNC(=O)c2sc3ccccc3c2Cl)cc1,1%,.,-9%,.,-2%,6.7µM*
CNC(=O)NC(=S)NC(=O)c1ccc(OC)cc1,10%,1%,21%,-1%,17%,-17%
CCOC(=O)c1cnn(-c2ccc(C(=O)Nc3cccc(C(C)=O)c3)cc2)c1N,.,.,.,.,.,-1%
CCOc1ccc(CCNC(=O)c2ccc3c(=O)[nH]c4c(C(=O)NC(C)C)sc(=S)n4c3c2)cc1,-13%,.,0%,.,2%,17µM*
COC(=O)c1ccc(NC(c2ccc(Cl)cc2)P(=O)(OC)OC)cc1 (stereo unspecified),4%,1%,-1%,-5%,-2%,27µM*
Cc1cc(C(=O)N/N=C/c2ccco2)n[nH]1,14%,-12%,22%,8%,14%,-18%
COc1cccc(C(=O)Nc2ccc(F)c(F)c2F)c1,?,-7%,?,?,?,17µM*
Nc1nn(-c2ccccc2)c(N)c1N=Nc1cccc(F)c1,6.5µM*,.,?,.,?,4.3µM*
